# Assay results as given in the supplement of paper PMC10849652.
# Targets with a hit are over-represented here; the source holds about 7,900 in all. About 0.6% of all pairs of compound and target were hits. Unmarked numbers belong to inactive results.
# Tests used:
# Assay in all cases: log2 fold change, soluble protein after heating vs DMSO (PISA); higher = thermal stabilisation; K562 cells, 10 uM, 30 min; active = over 0.2 and 3.5 SD of the protein, either way, in both replicates (recomputed)
# saracatinib = compound: CN1CCN(CCOc2cc(OC3CCOCC3)c3c(Nc4c(Cl)ccc5c4OCO5)ncnc3c2)CC1 [saracatinib]
# Outline: (§1)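 Soluble protein was defined as the supernatant after 21,000xg for 90 min. It came from K562 cells at 2×10^6 cells/mL given 10 μM compound for 30 min, heated in aliquots for 3 min across 48°C-58°C, pooled, and extracted in PBS with 0.5% NP-40 at 4°C, and was quantified by TMTpro 16plex LC-MS/MS with equalised channel sums. Thermal stability against control samples, from duplicates, is reported as log2 fold change.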
# sotrastaurin = compound: CN1CCN(c2nc(C3=C(c4c[nH]c5ccccc45)C(=O)NC3=O)c3ccccc3n2)CC1 [sotrastaurin]
# Outline: as §1
# alvocidib = compound: CN1CC[C@H](c2c(O)cc(O)c3c(=O)cc(-c4ccccc4Cl)oc23)[C@H](O)C1 [alvocidib]
# Outline: as §1
# Tubastatin A = compound: CN1CCc2c(c3ccccc3n2Cc2ccc(C(=O)NO)cc2)C1 [Tubastatin A]
# Outline: as §1
# [1] = compound: CNC(=O)C1=CC=CC=C1NC2=NC(=NC=C2Cl)NC3=C(C=C(C=C3)N4CCOCC4)OC
# Outline: as §1
# defactinib = compound: CNC(=O)c1ccc(Nc2ncc(C(F)(F)F)c(NCc3nccnc3N(C)S(C)(=O)=O)n2)cc1 [defactinib]
# Outline: as §1
# rucaparib = compound: CNCc1ccc(-c2[nH]c3cc(F)cc4c3c2CCNC4=O)cc1 [rucaparib]
# Outline: as §1
# [2] = compound: CNc1nc(-c2ccc3c(N)n[nH]c3c2)cc(N2C[C@@H](C(=O)NC3CCCCC3)CC[C@H]2C)n1
# Outline: as §1
# encorafenib = compound: COC(=O)N[C@@H](C)CNc1nccc(-c2cn(C(C)C)nc2-c2cc(Cl)cc(NS(C)(=O)=O)c2F)n1 [encorafenib]
# Outline: as §1
# [3] = compound: COC(=O)[C@H](CCSC)NC(=O)C1=C(C=C(C=C1)NC[C@H](CS)N)C2=CC=CC=C2
# Outline: as §1
# [4] = compound: COC1=CC=C(C=C1)CN2C=CC3=C2C=C(C=C3)C(=O)NO
# Outline: as §1
# filanesib = compound: CON(C)C(=O)N1N=C(c2cc(F)ccc2F)S[C@@]1(CCCN)c1ccccc1 [filanesib]
# Outline: as §1
# zotarolimus = compound: CO[C@H]1C[C@@H]2CC[C@@H](C)[C@@](O)(O2)C(=O)C(=O)N2CCCC[C@H]2C(=O)O[C@H]([C@H](C)C[C@@H]2CC[C@H](n3cnnn3)[C@H](OC)C2)CC(=O)[C@H](C)/C=C(\C)[C@@H](O)[C@@H](OC)C(=O)[C@H](C)C[C@H](C)/C=C/C=C/C=C/1C [zotarolimus]
# Outline: as §1
# idasanutlin = compound: COc1cc(C(=O)O)ccc1NC(=O)[C@@H]1N[C@@H](CC(C)(C)C)[C@](C#N)(c2ccc(Cl)cc2F)[C@H]1c1cccc(Cl)c1F [idasanutlin]
# Outline: as §1
# alisertib = compound: COc1cc(Nc2ncc3c(n2)-c2ccc(Cl)cc2C(c2c(F)cccc2OC)=NC3)ccc1C(=O)O [alisertib]
# Outline: as §1
# [5] = compound: COc1cc2nc(-c3cc(F)ccc3O)nc(N[C@@H]3CNC[C@H]3C(C)(C)O)c2cc1OC
# Outline: as §1
# gefitinib = compound: COc1cc2ncnc(Nc3ccc(F)c(Cl)c3)c2cc1OCCCN1CCOCC1 [gefitinib]
# Outline: as §1
# [6] = compound: COc1cccc2cc(-c3nc([C@H]4CC[C@H](C(=O)O)CC4)n4ncnc(N)c34)[nH]c12
# Outline: as §1
# lapatinib = compound: CS(=O)(=O)CCNCc1ccc(-c2ccc3ncnc(Nc4ccc(OCc5cccc(F)c5)c(Cl)c4)c3c2)o1 [lapatinib]
# Outline: as §1
# pictilisib = compound: CS(=O)(=O)N1CCN(Cc2cc3nc(-c4cccc5[nH]ncc45)nc(N4CCOCC4)c3s2)CC1 [pictilisib]
# Outline: as §1
# Sequence of UniProt Q14149 (Q14149 whole entry, looked up): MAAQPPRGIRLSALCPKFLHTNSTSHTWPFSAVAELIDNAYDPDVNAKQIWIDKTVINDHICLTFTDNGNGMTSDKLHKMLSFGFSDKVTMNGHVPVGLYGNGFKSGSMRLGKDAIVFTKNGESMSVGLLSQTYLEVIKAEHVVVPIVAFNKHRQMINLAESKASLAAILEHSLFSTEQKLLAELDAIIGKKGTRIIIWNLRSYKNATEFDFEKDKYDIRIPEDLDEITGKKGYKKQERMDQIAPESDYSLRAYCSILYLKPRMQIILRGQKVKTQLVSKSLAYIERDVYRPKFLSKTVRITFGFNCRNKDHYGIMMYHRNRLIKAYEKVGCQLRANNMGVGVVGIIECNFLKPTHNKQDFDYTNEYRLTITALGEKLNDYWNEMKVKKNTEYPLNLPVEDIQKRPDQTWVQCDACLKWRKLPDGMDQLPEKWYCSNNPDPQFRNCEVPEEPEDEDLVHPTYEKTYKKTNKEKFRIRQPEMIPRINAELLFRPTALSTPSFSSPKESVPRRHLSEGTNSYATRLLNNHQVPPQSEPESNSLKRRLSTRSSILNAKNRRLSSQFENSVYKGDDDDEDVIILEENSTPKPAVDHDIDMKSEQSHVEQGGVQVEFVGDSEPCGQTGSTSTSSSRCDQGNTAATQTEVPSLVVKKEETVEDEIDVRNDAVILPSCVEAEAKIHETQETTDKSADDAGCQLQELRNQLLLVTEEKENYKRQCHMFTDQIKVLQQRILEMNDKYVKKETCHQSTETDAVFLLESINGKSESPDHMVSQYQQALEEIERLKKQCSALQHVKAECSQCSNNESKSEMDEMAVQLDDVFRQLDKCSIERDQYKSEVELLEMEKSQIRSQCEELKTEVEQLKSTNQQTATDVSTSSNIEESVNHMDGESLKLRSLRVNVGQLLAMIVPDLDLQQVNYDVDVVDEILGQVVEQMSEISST
# Sequence of UniProt Q13469 (Q13469 whole entry, looked up): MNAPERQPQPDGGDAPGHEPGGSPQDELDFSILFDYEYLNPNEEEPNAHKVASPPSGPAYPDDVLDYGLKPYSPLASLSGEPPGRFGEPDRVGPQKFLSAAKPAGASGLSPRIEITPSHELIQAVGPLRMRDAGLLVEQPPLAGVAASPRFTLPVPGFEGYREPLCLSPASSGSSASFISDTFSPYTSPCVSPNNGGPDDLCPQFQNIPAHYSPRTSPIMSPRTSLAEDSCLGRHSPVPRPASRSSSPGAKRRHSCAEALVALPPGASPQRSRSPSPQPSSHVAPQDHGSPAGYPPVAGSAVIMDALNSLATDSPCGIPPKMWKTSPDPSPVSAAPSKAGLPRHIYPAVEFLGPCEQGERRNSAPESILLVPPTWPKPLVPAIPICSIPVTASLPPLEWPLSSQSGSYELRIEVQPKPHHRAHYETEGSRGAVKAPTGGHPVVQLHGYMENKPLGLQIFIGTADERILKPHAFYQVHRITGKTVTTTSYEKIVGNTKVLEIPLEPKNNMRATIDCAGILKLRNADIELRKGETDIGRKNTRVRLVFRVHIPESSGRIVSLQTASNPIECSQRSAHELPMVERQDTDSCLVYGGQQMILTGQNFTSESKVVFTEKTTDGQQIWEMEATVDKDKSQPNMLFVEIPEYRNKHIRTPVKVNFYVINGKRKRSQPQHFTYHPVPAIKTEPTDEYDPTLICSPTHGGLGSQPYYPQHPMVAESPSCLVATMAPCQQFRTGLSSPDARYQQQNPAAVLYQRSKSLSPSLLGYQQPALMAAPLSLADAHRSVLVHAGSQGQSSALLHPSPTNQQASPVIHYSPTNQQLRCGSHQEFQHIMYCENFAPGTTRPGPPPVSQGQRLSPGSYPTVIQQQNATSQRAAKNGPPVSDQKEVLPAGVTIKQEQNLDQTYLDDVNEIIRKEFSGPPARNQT
# Sequence of UniProt Q9BVC4 (Q9BVC4 whole entry, looked up): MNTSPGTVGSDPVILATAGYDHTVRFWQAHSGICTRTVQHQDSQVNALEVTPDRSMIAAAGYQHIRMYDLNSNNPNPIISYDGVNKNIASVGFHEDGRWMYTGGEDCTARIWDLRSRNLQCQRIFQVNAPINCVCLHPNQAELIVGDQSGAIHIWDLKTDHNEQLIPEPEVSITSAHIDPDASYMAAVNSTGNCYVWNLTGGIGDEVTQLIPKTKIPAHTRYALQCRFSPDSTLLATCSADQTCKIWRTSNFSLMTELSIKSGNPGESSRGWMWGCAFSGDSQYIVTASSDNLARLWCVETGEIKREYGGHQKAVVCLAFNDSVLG
# Sequence of UniProt Q96D46 (Q96D46 whole entry, looked up): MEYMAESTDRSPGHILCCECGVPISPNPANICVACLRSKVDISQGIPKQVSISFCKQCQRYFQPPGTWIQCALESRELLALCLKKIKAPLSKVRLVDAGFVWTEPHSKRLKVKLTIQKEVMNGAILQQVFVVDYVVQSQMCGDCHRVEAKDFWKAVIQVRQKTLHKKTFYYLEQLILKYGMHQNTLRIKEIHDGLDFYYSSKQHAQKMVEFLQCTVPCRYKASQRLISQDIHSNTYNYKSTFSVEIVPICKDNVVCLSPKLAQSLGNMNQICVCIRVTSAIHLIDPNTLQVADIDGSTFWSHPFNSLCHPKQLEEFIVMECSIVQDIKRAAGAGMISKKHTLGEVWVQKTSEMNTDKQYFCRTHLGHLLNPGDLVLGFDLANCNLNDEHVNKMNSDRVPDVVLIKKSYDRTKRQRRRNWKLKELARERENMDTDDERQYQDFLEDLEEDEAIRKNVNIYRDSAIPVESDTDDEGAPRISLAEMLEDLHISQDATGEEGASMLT
# Sequence of UniProt Q08J23 (Q08J23 whole entry, looked up): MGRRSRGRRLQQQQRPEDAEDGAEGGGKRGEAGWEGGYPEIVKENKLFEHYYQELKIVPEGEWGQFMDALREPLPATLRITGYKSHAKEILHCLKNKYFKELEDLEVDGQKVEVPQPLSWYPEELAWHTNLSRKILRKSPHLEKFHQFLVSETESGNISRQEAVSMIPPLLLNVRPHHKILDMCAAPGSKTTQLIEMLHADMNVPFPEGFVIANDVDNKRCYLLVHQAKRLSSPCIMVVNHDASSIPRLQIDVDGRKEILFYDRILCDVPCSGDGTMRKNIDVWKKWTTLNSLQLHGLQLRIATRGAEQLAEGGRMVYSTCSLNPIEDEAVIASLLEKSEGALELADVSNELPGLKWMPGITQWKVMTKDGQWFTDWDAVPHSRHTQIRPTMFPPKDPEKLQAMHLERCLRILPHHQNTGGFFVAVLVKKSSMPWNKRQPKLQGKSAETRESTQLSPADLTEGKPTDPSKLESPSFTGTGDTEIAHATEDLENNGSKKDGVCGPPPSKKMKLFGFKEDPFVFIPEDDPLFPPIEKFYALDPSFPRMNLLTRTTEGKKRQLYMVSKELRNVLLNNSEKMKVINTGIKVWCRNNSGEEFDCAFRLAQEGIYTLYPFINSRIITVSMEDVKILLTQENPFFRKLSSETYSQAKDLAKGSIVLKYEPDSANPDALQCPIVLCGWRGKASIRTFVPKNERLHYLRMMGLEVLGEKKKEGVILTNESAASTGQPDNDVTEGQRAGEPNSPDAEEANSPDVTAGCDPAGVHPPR
# Sequence of UniProt Q00013 (Q00013 whole entry, looked up): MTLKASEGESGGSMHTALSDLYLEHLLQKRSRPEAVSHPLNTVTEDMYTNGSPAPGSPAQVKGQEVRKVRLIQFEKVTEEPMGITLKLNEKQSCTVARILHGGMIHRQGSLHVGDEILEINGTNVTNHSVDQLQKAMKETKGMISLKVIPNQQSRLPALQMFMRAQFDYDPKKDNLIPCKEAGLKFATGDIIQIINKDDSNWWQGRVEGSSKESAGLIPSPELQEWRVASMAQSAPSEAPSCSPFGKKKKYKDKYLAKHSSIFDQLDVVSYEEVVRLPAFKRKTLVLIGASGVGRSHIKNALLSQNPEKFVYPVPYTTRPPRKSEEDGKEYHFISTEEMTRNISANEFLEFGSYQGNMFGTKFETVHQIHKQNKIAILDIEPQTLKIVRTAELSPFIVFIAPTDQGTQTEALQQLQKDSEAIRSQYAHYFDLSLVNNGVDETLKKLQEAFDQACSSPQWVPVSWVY
# Sequence of UniProt O14950 (O14950 whole entry, looked up): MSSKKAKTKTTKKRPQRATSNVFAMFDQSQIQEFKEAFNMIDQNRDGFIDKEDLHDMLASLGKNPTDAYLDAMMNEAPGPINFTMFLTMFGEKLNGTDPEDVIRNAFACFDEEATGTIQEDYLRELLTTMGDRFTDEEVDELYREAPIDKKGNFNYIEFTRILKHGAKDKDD
# Sequence of UniProt Q13153 (Q13153 whole entry, looked up): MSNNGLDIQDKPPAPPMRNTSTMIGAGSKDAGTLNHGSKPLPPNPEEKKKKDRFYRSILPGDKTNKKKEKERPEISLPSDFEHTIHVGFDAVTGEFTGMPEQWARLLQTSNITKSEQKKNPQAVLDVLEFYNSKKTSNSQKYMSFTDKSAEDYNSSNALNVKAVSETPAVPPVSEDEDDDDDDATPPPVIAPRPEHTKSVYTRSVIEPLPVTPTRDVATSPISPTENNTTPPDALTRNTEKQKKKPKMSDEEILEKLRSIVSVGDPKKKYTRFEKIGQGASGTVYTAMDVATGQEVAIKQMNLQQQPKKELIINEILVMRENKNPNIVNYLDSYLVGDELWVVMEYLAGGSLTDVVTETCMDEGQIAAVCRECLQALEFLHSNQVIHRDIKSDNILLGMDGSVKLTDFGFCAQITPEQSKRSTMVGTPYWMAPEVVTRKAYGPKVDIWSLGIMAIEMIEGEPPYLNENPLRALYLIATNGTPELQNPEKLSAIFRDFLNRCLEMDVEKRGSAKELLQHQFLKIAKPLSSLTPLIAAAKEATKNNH
# Sequence of UniProt O75607 (O75607 whole entry, looked up): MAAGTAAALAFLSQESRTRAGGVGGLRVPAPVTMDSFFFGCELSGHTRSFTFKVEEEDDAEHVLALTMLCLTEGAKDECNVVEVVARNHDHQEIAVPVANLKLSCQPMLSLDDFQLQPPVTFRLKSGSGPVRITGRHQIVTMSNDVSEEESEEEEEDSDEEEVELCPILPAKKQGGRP
Target,log2 fold change (saracatinib),log2 fold change (sotrastaurin),log2 fold change (alvocidib),log2 fold change (Tubastatin A),log2 fold change [1],log2 fold change (defactinib),log2 fold change (rucaparib),log2 fold change [2],log2 fold change (encorafenib),log2 fold change [3],log2 fold change [4],log2 fold change (filanesib),log2 fold change (zotarolimus),log2 fold change (idasanutlin),log2 fold change (alisertib),log2 fold change [5],log2 fold change (gefitinib),log2 fold change [6],log2 fold change (lapatinib),log2 fold change (pictilisib)
NMD3 (UniProt Q96D46),0.043,0.02,-0.012,0.07,0.088,0.06,-0.181,0.003,0.028,-0.052,0.004,-0.221,0.008,-0.095,-0.034,0.108,0.007,0.016,0,0.089
NAT14 (UniProt Q8WUY8),-0.054,0.068,-0.134,-0.02,0,-0.235,-0.002,-0.005,0.002,0.163,0.151,-0.001,0.107,-0.041,-0.013,-0.086,-0.016,0.12,0.081,–
NSUN2 (UniProt Q08J23),0.008,-0.243,-0.328 (active),-0.008,-0.081,-0.281 (active),-0.021,-0.083,0.004,0.009,-0.153,-0.002,-0.046,0.021,-0.022,-0.235,0.015,-0.003,0.035,-0.088
MPP1 (UniProt Q00013),-0.023,-0.085,-0.022,0.051,0.073,-0.082,0.104,0.059,0.067,-0.047,0.024,-0.041,-0.027,0.069,0.032,0.016,0.114,-0.074,0.032,0.096
NUP205 (UniProt Q92621),-0.003,-0.057,-0.127,0.023,-0.024,-0.132,-0.065,-0.012,0.096,-0.038,0.015,0.01,0.009,-0.08,-0.014,0.058,-0.011,-0.008,-0.03,-0.01
MLST8 (UniProt Q9BVC4),-0.124,-0.003,-0.034,0.124,-0.116,-0.092,0.099,0.014,0.101,-0.106,0.1,-0.206,-0.12,-0.154,0.019,0.055,-0.041,-0.081,-0.039,–
NPM3 (UniProt O75607),0,0,0.032,0.031,-0.06,0.001,0.155,-0.042,0.034,-0.04,0.123,0.116,0.104,0.258,-0.205,0.006,-0.011,-0.069,-0.003,-0.025
NFATC2 (UniProt Q13469),-0.128,-0.166,-0.199,0.118,0.007,-0.14,-0.047,-0.382 (active),0.101,0.071,0.015,0.161,-0.084,0.058,0.147,-0.036,0.031,-0.152,-0.001,-0.029
MORC3 (UniProt Q14149),0,-0.141,-0.08,-0.247,0.249,-0.184,0.044,-0.02,0.076,-0.048,0.013,-0.04,0.015,0.021,0.039,0.146,-0.082,0,-0.058,0.196
MYL12B (UniProt O14950),0.057,-0.012,-0.14,0.019,0.007,-0.036,0.009,-0.041,-0.012,-0.018,-0.008,-0.052,0.111,-0.064,-0.06,0.022,-0.001,-0.018,0.047,-0.015
NECTIN2 (UniProt Q92692),0.021,0.047,-0.044,-0.013,-0.056,-0.013,-0.051,0.049,-0.024,0.063,-0.028,0.027,-0.042,-0.003,-0.084,0.011,0.06,0.014,-0.01,0.021
NSMCE2 (UniProt Q96MF7),-0.019,-0.095,-0.004,0,0.031,-0.06,0.076,-0.076,-0.001,0.025,-0.029,0.045,0.018,0.027,-0.076,0.018,-0.009,-0.018,0.023,-0.233 (active)
MRPS33 (UniProt Q9Y291),-0.033,-0.077,-0.038,0.02,-0.018,0.087,0.119,0.04,0.024,0.02,-0.033,0.002,0.043,-0.167,-0.052,-0.057,0,0.008,0.036,-0.1
NUP85 (UniProt Q9BW27),0.027,-0.026,-0.023,-0.001,-0.021,-0.097,-0.047,-0.034,0.025,0.003,0.01,-0.009,-0.022,0.016,-0.061,-0.038,0.025,0.043,-0.042,0.049
PAK1 isoform 2 (UniProt Q13153),0.074,-0.015,-0.026,-0.098,0.009,0.039,-0.082,-0.009,0.033,0.048,0.178,0.04,0.003,-0.155,0.086,-0.007,-0.025,-0.098,-0.015,0.183
NUP210 (UniProt Q8TEM1),0.017,-0.019,-0.04,-0.003,-0.147,-0.021,-0.039,-0.07,0.027,-0.035,-0.099,-0.08,0.002,0.019,-0.045,-0.319 (active),-0.053,0.045,-0.089,-0.114
